Source: PubChem (National Center for Advancing Translational Sciences (NCATS))
Hits are enriched below; roughly 12% of the tested compounds scored in any of these assays.
CHX counter – Cycloheximide Counterscreen for Small Molecule Inhibitors of Shiga Toxin; cell reporter, cycloheximide protein synthesis inhibition counterscreen; max response, %; 12% of 300,000 active; in the data active means max response mostly above about 13%, no sharp cut-off; inactive means mostly below about 14%; further: read at 38.3 µM for the half of the compounds with a filed dose; 0% is about no effect
Sm TGR block – qHTS Assay for the Inhibitors of Schistosoma Mansoni Peroxiredoxins. Potency, µM (top dose mostly 114 µM), inactives show at the top dose activity change, negative = inhibition, hits mostly inhibitors. 3% of 360,000 active. AID 485364, 2010. purified TGR, DTNB reduction, TNB absorbance 405 nm. Schistosoma mansoni thioredoxin glutathione reductase (TGR), Q962Y6; active means well fitted inhibition curve with a large enough effect; inconclusive means small, poorly fitted or top-dose-only effect; inactive means no such curve, though single readings can be large or run the other way; further: potency means the concentration at half of the fitted maximal effect; on the % scale 0 is the no-effect control and ±100 the full control effect; nearly all actives have a fitted effect of over 60% in size
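First, TGR (20 nM dispensed) and NADPH were mixed with compound. Second, a 15 min room-temperature incubation followed. Third, further NADPH and then DTNB were added to start the reaction. Finally, TNB absorbance was monitored kinetically.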
FMDV inh – High Throughput Screening for Foot and Mouth Disease Virus Antivirals; 1.2% of 410,000 active; Potency, µM (titrated, usually from 57.9 µM), without a hit: top-dose activity change, negative = inhibition, usual class: inhibitors; FMDV antiviral cell-based qHTS; calls by dose curve; tested in HEK293T cells; further: read-out not given here; potency means the concentration at half of the fitted maximal effect; on the % scale 0 is the no-effect control and ±100 the full control effect; nearly all actives have a fitted effect of over 45% in size
Shiga toxin inh – A qHTS for Small Molecule Inhibitors of Shiga Toxin. Vero cells, Shiga toxin protein synthesis inhibition reporter. inhibition, % at 38.7 µM. 9.2% of 290,000 active; in the data active means inhibition mostly above about 28%, no sharp cut-off; inactive means mostly below about 43%; further: 0% is about no effect
* marks the source's active call; other numbers are inactive results; ? = inconclusive; · = not tested or not shown; [ ] = dose if it differs, or a comment.

SMILES | CHX counter | Sm TGR block | FMDV inh | Shiga toxin inh
O=C(Nc1ccc2c(c1)CCC2)Nc1ccc2c(c1)OCO2 | 47* | -34% | 0% | 134*
Cc1cc(C)c2nc(N3CCCN(C(=O)c4ccco4)CC3)c(C#N)cc2c1 | 6 | 2µM* | -15% | 15
NCCCC[C@H](NC(=O)[C@H](CCCN=C(N)N)NC(=O)[C@H](CO)NC(=O)[C@H](CCCN=C(N)N)NC(=O)[C@@H](N)Cc1ccc(O)cc1)C(=O)N[C@@H](Cc1ccc(O)cc1)C(=O)N[C@@H](CO)C(=O)N[C@@H](CO)C(=O)N[C@@H](Cc1c[nH]c2ccccc12)C(=O)N[C@@H](Cc1ccc(O)cc1)C(=O)O | -1 | · | · | -6
COC(=O)c1ccc(NC(=O)Cc2coc3cc(C)ccc23)cc1 | · | 1% | -8% | ·
CCOc1cccc(C(=O)N(Cc2ccc(N(C)C)cc2)CC2CCCO2)c1 (stereo not drawn) | · | 2% | 20% | ·
COc1ccc(N2COC3c4cccc5cccc(c45)C32)cc1 (stereo not drawn) | 24* | -15% | -13% | 45*
COc1ccc(CNC(=O)C(=O)NCC(c2ccco2)S(=O)(=O)c2cccs2)cc1 (stereo not drawn) | · | 18µM* | -25% | ·
C/C(=N/NC(=O)c1ccccc1)c1ccc(NC(=O)C(F)(F)F)cc1 | 43* | · | 15% | 135*
O=C(Cc1ccccc1F)Nc1cccc2cccnc12 | 24* | -2% | 26% | 29*
O=c1c(Cl)c(NS(=O)(=O)c2ccccc2)cnn1-c1ccccc1 | 1 | 0% | 15% | 14
COc1cccc(OCCCn2c(-c3ccc(Cl)cc3)nc3ccccc3c2=O)c1 | · | 0% | -21% | ·
Cc1ccc(CNC(=O)c2nc(SCc3ccc(F)cc3)ncc2Cl)cc1 | · | 0% | -10% | ·
O=C(NC1CCCCCCC1)c1ccccc1-c1ccccc1 | -6 | 3% | 0% | -14
O=c1c2ccccc2oc2ccc(NCCCn3ccnc3)cc12 | 33* | -25% | -21% | 54*
Cc1ccc(N2CCN(c3ccc(NCc4nc5ccccc5n4C)cc3)CC2)cc1 | 1 | -26% | 13% | 25
CC(=O)Nc1ccc(C(=O)Nc2nc(-c3ccccn3)cs2)cc1 | 19 | ? | -15% | 40
COc1ccc2[nH]c(=O)c(CNc3ccc(C)cc3C)cc2c1 | 30* | 13µM* | -10% | 70*
CSc1cccc(NC(=O)c2ccco2)c1 | 30* | 0% | 30% | 108*
O=C(NCCN1CCOCC1)c1cc(-c2ccc(Br)cc2)on1 | 11 | -5% | 12% | 11
O=S(=O)(N/N=C/c1ccc(N2CCOCC2)cc1)c1ccccc1 | 9 | 35µM* | 27% | 25
CC(C)c1ccc(/C=C/C(=O)NCCC2=CCCCC2)cc1 | 17* | -1% | -2% | 17
CCN1CCN(c2cc(C)c3cc(NC(=O)c4cccc(C(F)(F)F)c4)ccc3n2)CC1 | · | 9% | -19% | ·
COc1ccc(CCCn2ncc3c2nc(N)n2nc(-c4ccco4)nc32)cc1 | 7 | · | ? | 4
CCc1ccc(NC(=O)c2ccc(F)c(S(=O)(=O)NCCc3ccc(OC)c(OC)c3)c2)cc1 | · | -5% | ? | ·
COc1cccc(NC(=S)N2c3ccccc3CC2C)c1 (stereo not drawn) | 19* | 0% | 0% | 31
SMILES | CHX counter | Sm TGR block | FMDV inh | Shiga toxin inh
Cc1ccc(-c2ccc(CCC(=O)O)n2-c2ccc(C(=O)O)cc2)cc1 | 11 | 14µM* | -2% | 36
C/C(=N\NC(=O)c1c(C)nc2ccccn12)c1ccc(C(C)(C)C)cc1 | 11 | 7% | 13% | 4
Cc1ccc(/C=C/C(=O)OCC(=O)NCc2ccccc2)o1 | · | ? | -16% | ·
CO/C([O-])=N/c1c[n+](-c2ccc(C)cc2)no1 | 22* | -3% | 8% | 43*
O=C(O)CCC1CCCC1 | -3 | · | · | -11
COc1cccc(C(=O)NCCCn2ccnc2)c1 | 3 | -5% | -13% | -18
CC(C)(C)C(=O)Nc1scc(-c2ccc(-c3ccccc3)cc2)c1C(=O)O | 5 | 0% | -21% | -2
COc1ccc(Cl)cc1C(=O)Nc1ccncc1 | -2 | 0% | 1% | -4
CCCCN1C(=O)CC(Sc2ncccc2C(=O)O)C1=O (stereo not drawn) | 1 | · | -8% | -14
C/C=C1/C(=O)C[C@@H]2[C@H]3CCC4=CC(=O)CC[C@]4(C)[C@@H]3CC[C@]12C | · | · | -12% | ·
CCc1cccc(NC(=O)Nc2ccc3c(c2)OCO3)c1 | 29* | 0% | 45% | 47*
CCOc1ccc2oc(=O)cc(CN3CCN(c4ccc(Cl)cc4)CC3)c2c1 | · | 0% | -12% | ·
Cc1ccc(C)c(NC(=O)C(Sc2nncn2C)c2ccccc2)c1 (stereo not drawn) | -2 | 89µM* | -24% | 2
CCOc1ccc(CCNC(=O)Cn2ncn3nc(-c4ccc(OC)cc4)cc3c2=O)cc1 | 6 | -14% | 8% | 12
CCOc1cc(/C=N/NC(=O)c2cccs2)cc([N+](=O)[O-])c1O | 45* | 6% | 4% | 49*
COc1ccc2c(CC(=O)Nc3nccs3)coc2c1 | 31* | 0% | 46% | 77*
Cn1c(/C=N/NC(=O)c2ccccc2)nc2ccccc21 | 31* | 26% | · | 75*
FC(F)(F)Oc1ccc(Nc2nc3ccccc3o2)cc1 | 33* | 2% | 33% | 77*
CCCn1c(N)c(C(c2ccc(OC)cc2)N2CCN(c3ccccc3)CC2)c(=O)[nH]c1=O (stereo not drawn) | 8 | 2µM* | -12% | -2
Cc1ccc(-n2ncc3c(N4CCCCC4)ncnc32)cc1Cl | · | -3% | 25µM* | ·
CCN(CC)S(=O)(=O)c1ccc2c(c1)c(=O)c(C(=O)NCc1ccccc1Cl)cn2C | · | -3% | -12% | ·
COc1cccc(-c2nc3cc(SC)ccc3cc2CN(C(=O)c2sccc2C)C2CC2)c1 | · | · | -3% | ·
CC(=O)C(=Cc1ccc(Cl)cc1)C(=O)c1ccccc1 | · | · | 28µM* | ·
O=C(Nc1cccnc1)c1c(F)cccc1F | 7 | 2% | 25% | 1
Cc1ccc(NC(=O)CN2C(=O)C(c3ccccc3)=NC23CCCCC3)cc1C | · | -2% | -23% | ·
SMILES | CHX counter | Sm TGR block | FMDV inh | Shiga toxin inh
O=C(CSC1=Nc2ccccc2N=C(c2ccc(F)cc2)C1)NCc1ccccc1Cl | · | 11% | ? | ·
O=C(CCS(=O)(=O)c1cccs1)NC1CCCCCC1 | 31* | 6% | 69% | 115*
Cc1c2cnn(CC(=O)NCc3ccc(F)cc3)c(=O)c2c(C)n1Cc1cccc(Cl)c1 | · | -1% | -23% | ·
COc1cccc(CN(C(=O)c2ccccc2Br)C2CCS(=O)(=O)C2)c1 (stereo not drawn) | -7 | 5% | -19% | -7
CCCN(Cc1ccc(N(CC)CC)cc1)CC1CC1 | 0 | 1% | · | -22
CCc1cccc(C)c1NC(=O)COC(=O)Cn1c(C)csc1=O | · | -10% | -8% | ·
Cc1ccc(NC2=C/C(=N\S(=O)(=O)c3cccs3)c3ccccc3C2=O)c(C)c1 | 13* | -31% | 25µM* | 7
CCOc1ccc2nc(NC(=O)c3cccnc3)sc2c1 | 75* | -3% | 11% | 122*
C=CCc1cccc(/C=N/NC(=O)c2ccccc2Br)c1O | 10 | -5% | -22% | 50*
CNC(=S)Nc1cccc(-c2cnc3ccccc3n2)c1 | 26* | 11µM* | 29% | 58*
O=C(Nc1nc(-c2ccco2)cs1)c1ccccc1 | 32* | -15%[11.4 µM] | 0% | 36
CN(C)C=C1C(=O)N(C2CCCCC2)C(=O)N(C2CCCCC2)C1=O | -10 | -34% | 18µM* | -13
NC(=O)[C@@H]1CCCN1C(=O)c1cc(COc2ccc(F)cc2F)on1 | 21 | 0% | 37% | 19
COC(=O)N/N=C(\C)c1ccc(OC(F)F)cc1 | 35* | 11% | 52% | 80*
COCC(=O)Nc1ccc2nc3n(c(=O)c2c1)CCCCC3 | 12* | 3% | 12% | 13
Cc1ccnc(N=Cc2c(O)ccc3oc4c(c23)CCCC4)c1 | 26* | -20% | · | 8
